Values joined by “and” are separate entries in the source; they are usually repeats but may differ in a detail not shown here. Identical values can stand only once. The source holds several records for some structures; these can differ, active in one and inactive in another. Active and inactive are the calls of the source. How the source made its calls: active means hit-call score of the fitted dose curve at least 0.9, where 1 is the maximum; inactive means score below 0.9.
Assay: BSK_SAg_Proliferation: Cell Proliferation Assessment in the BioMAP Diversity Plus: SAg Assay (AID 2283095)
Conditions: primary human HUVEC with PBMC
Protocol: BSK_SAg is a cell-based, multiplexed-readout assay that uses umbilical vein endothelium and peripheral blood mononuclear cells, a human vascular primary cell co-culture, with measurements taken at 24 hours after chemical dosing in a 96-well plate.BSK_SAg_Proliferation is an assay component in the BSK_SAg assay. It measures protein content, a form of viability reporter, as detected with absorbance signals by Sulforhodamine staining technology. Data from the assay component BSK_SAg_Proliferation was analyzed into 1 assay endpoint. This assay endpoint, BSK_SAg_Proliferation, was analyzed with bidirectional fitting relative to DMSO as the negative control and baseline of activity. Using a type of viability reporter, measures of total protein for gain or loss-of-signal activity can be used to understand the viability at the cellular-level. Furthermore, this assay endpoint can be referred to as a secondary readout, because this assay has produced multiple assay endpoints where this one serves a viability function. To generalize the intended target to other relatable targets, this assay endpoint is annotated to the cell cycle intended target family, where the subfamily is proliferation.
The levels of cell surface (or secreted, indicated by the prefix "s") biomarker endpoints were measured by ELISA. Overt cytotoxicity to cells in confluent adherent cultures (all systems other than the BT system) was assessed by measuring total protein levels using sulforhodamine B (SRB) staining in parallel cultures at the time of biomarker measurements, indicated as SRB endpoints. For proliferation assays for adherent cell types, individual cell types are cultured at sub-confluence and relative cell numbers quantified by SRB staining at time points optimized for each system (48 h: 3C and CASM3C systems; 72 h: BT and HDF3CGF systems; 96 h: SAg system). SRB was performed by staining cells with 0.1% SRB after fixation with 10% TCA and reading wells at 560 nm.Viability and proliferation of PBMC (T cells) was quantified by Alamar Blue reduction for the SAg and BT systems. For PBMC viability (referred to as PBMC Cytotoxicity within the assay endpoint names), cells were plated (75,000/well in a 96-well plate) and then chemical samples added for 1 h before addition of activators, SEB and TSST-1 (20 ng/mL final concentration each). Cells were incubated for 90 h. Then, Alamar Blue (20 uL/well) (Invitrogen, Cat DAL1100) was added for 6 h, and the plates were read with a fluorescence microplate reader at 546/580 nm (excitation/emission). For PBMC proliferation, cells were plated and activated as above but incubated for only 16 h prior to addition of Alamar Blue. Plates were read after 6 h.

| Compound | AC50 | outcome |
| --- | --- | --- |
| CC(=O)OCCC(C)CC(C)(C)C (stereo not given) | 1.85 µM (active) | inactive |
| Nc1cc([N+](=O)[O-])ccc1Cl |  | inactive |
| O=P(c1ccccc1)(c1ccccc1)c1ccccc1 |  | inactive |
| CC(C)c1ccc(C(C)C)cc1 |  | inactive |
| OC[C@H]1O[C@H](O[C@]2(CCl)O[C@H](CCl)[C@@H](O)[C@@H]2O)[C@H](O)[C@@H](O)[C@H]1Cl |  | inactive |
| CCc1c(C)cc(N)c(CC)c1N |  | inactive |
| C[C@H]1C[C@@H]2[C@H]([C@@H](O)C[C@@]3(C)[C@H]2CC[C@]3(O)C(=O)CO)[C@@]2(C)C=CC(=O)C=C12 | 2.49 µM (active) and 6.67 µM (active) |  |
| CCCCCCCCCCCCCCCCCC(=O)OCC(CC)CCCC (stereo not given) |  | inactive |
| CCn1c2ccccc2c2cc(N)ccc21 |  | inactive |
| CC1COc2ccccc2N1C(=O)C(Cl)Cl (stereo not given) |  | inactive |
| CC(=O)O[C@]1(C(C)=O)CC[C@H]2[C@@H]3C[C@H](C)C4=CC(=O)CC[C@]4(C)[C@H]3CC[C@@]21C |  | inactive |
| CC(=O)Nc1ccccc1O |  | inactive |
| Cc1cc(C2(c3cc(C)c(O)cc3C)OS(=O)(=O)c3ccccc32)c(C)cc1O |  | inactive |
| O=[N+]([O-])c1cc(C(F)(F)F)ccc1Cl |  | inactive |
| CC1CCC(C(C)CS)CC1S (stereo not given) |  | inactive |
| COC(=O)c1ccc(C)cc1 |  | inactive |
| CCCCC/C=C/C=C/C=O | 14.2 µM (active) |  |
| OC1OC[C@@H](O)[C@H](O)[C@H]1O (stereo not given in full) |  | inactive |
| CC(=O)/C=C/C1=C(C)CCCC1(C)C |  | inactive |
| N#Cc1ccc(CC(=NNC(=O)Nc2ccc(OC(F)(F)F)cc2)c2cccc(C(F)(F)F)c2)cc1 |  | inactive |

| Compound | AC50 | outcome |
| --- | --- | --- |
| O=C1OC2(c3cc(Br)c(O)c(Br)c3Oc3c2cc(Br)c(O)c3Br)c2c(Cl)c(Cl)c(Cl)c(Cl)c21 | 21.3 µM (active) |  |
| CC(=O)[C@H]1CC[C@H]2[C@@H]3CC=C4C[C@@H](O)CC[C@]4(C)[C@H]3CC[C@]12C |  | inactive |
| CCCCC(CC)COC(=O)/C=C\C(=O)OCC(CC)CCCC (stereo not given) | 20 µM (active) |  |
| CC(C)Oc1ccccc1O |  | inactive |
| BrC1CCC(Br)C(Br)CCC(Br)C(Br)CCC1Br (stereo not given) | 4.63 µM (active) |  |
| Cc1ccc2n[nH]nc2c1 |  | inactive |
| CCC(=O)OCc1ccccc1 |  | inactive |
| CCCCCCCCCC=O |  | inactive |
| CCCCCCCCC=O |  | inactive |
| C=CCOC(=O)CCC1CCCCC1 |  | inactive |
| C#C[C@]1(O)CC[C@H]2[C@@H]3CCC4=Cc5oncc5C[C@]4(C)[C@H]3CC[C@@]21C |  | inactive |
| COc1cc(C=O)ccc1OC(=O)C(C)C |  | inactive |
| O=C=NC1CCC(CC2CCC(N=C=O)CC2)CC1 (stereo not given) | 33.5 µM (active) |  |
| c1ccc2c(c1)c1cccc3ccc4cccc2c4c31 |  | inactive |
| Cc1ccc(Nc2ccc(O)c3c2C(=O)c2ccccc2C3=O)cc1 |  | inactive |
| O=C(O)C[C@H](O)C[C@H](O)/C=C/c1c(C2CC2)nc2ccccc2c1-c1ccc(F)cc1 | 0.756 µM (active) |  |
| CN(CCOc1ccc(CC2SC(=O)NC2=O)cc1)c1ccccn1 (stereo not given) | 20 µM (active) |  |
| c1ccc2sc(SN(C3CCCCC3)C3CCCCC3)nc2c1 | 11.4 µM (active) |  |
| C=C(C)C(=O)O[C@H]1C[C@@H]2CC[C@@]1(C)C2(C)C | 30.7 µM (active) |  |

— PubChem BioAssay (EPA / NIEHS)
